Measured values reported in PubChem BioAssay.
Calls of active or inactive are those of the source.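 How the source made its calls, unless noted: active means inhibition above 20% together with a positive visual image hit; inconclusive means visual image hit but inhibition not above 20%; inactive means no visual image hit.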

Tests used:
[1] = inhibitors of TNFa-induced NFkB p65 translocation, primary screen, imaging, HUVEC, MLSMR starter and 10KST1 sets (AID 438); settings: HUVEC TNFa-induced p65 nuclear translocation; cell count: measured here: nuclei count (cytotoxicity indicator), at 2.08 µM; inhibition: at 2 µM, stronger effect = higher value, 0% TNFa-plus-vehicle, 100% no-TNFa wells;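 further: compound added about 3h40 before a 20 min TNFalpha stimulation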;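 on inhibition: signal is the nuclear over cytoplasmic p65 intensity ratio per well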
[2] = inhibitors of mutant huntingtin aggregation, primary screen, imaging, exon1htt(103Q)mCFP cells, high-content imaging (AID 483;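 active means visual image review flags a hit and inhibition of aggregation exceeds 20%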;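 further: compound exposure lasted 3 days before fixation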;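 on nuclei count: percent of the per-plate median nuclei count of sample wells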); settings: exon1htt(103Q)mCFP cell line, aggregate imaging, at 2 µM; inhibition of aggregation: stronger effect = higher value; nuclei count: measured here: cell count, toxicity
[3] = inhibitors of E-selectin induction by TNFa, primary screen, imaging, HUVEC, immunofluorescence, MLSMR starter and 10KST1 sets (AID 487;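 active means visually confirmed hit in the image check and inhibition above 20%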;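 on inhibition: signal is fraction of cell area covered by stained E-selectin grains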;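 on nuclei count: 100% = median nuclei count of all wells on the same plate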); settings: HUVEC TNFalpha-induced E-selectin immunofluorescence imaging, at 2 µM; inhibition: stronger effect = higher value; nuclei count: measured here: cell number, toxicity
[4] = target: Voltage-gated potassium channel subunit beta-2 (Rattus norvegicus) (UniProt P62483); experiment: KvBeta enzyme negative modulators, primary screen, biochemical, NADPH fluorescence (AID 622;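 active means fluorescence slope higher than the sample average by over 3 SD, cut at about -0.22 in these data, passing the limit was not always enough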;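 further: slope of raw intensity against log time taken from 70 to 1610 s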); settings: recombinant KvBeta, 4-cyanobenzaldehyde reduction, at 10 µM, stronger effect = higher value
Sequence of Voltage-gated potassium channel subunit beta-2 (Rattus norvegicus) (P62483 whole entry, looked up): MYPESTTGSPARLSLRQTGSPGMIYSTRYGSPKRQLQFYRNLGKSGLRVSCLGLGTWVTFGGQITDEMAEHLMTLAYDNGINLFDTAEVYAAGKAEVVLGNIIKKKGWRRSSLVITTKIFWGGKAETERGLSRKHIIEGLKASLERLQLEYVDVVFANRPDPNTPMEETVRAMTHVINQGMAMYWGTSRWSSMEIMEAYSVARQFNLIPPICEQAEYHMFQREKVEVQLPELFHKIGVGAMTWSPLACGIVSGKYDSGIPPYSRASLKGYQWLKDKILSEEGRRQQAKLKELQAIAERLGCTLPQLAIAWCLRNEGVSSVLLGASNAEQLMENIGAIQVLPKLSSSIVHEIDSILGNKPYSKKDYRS

[5] = target: Voltage-gated potassium channel subunit beta-2 (Rattus norvegicus) (UniProt P62483); experiment: KvBeta positive modulators, primary screen, biochemical, NADPH fluorescence (AID 623;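 active means NADPH fluorescence slope more negative than the mean of all samples by about 3 SD, 99.7% confidence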;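 further: fluorescence intensity change per second fitted from 20 to 320 s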); settings: Recombinant KvBeta, NADPH fluorescence decrease slope, 10 min; at 10 µM; stronger effect = lower value
[6] = target: Alpha-2C adrenergic receptor (Homo sapiens) (UniProt P18825); experiment: modulators of alpha2C/GIRK thallium flux, primary screen, cell-based, HEK293 alpha2C/GIRK1/2 (AID 624;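 active means fluorescence slope after compound addition differing from the mean of all screened samples at 99.7% confidence, in either direction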;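 further: slope of fluorescence ratio to pre-addition baseline per second over 15 to 24 s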); settings: thallium flux BTC fluorescence, at 10 µM, actives lie on both sides
Sequence of Alpha-2C adrenergic receptor (Homo sapiens) (P18825 whole entry, looked up): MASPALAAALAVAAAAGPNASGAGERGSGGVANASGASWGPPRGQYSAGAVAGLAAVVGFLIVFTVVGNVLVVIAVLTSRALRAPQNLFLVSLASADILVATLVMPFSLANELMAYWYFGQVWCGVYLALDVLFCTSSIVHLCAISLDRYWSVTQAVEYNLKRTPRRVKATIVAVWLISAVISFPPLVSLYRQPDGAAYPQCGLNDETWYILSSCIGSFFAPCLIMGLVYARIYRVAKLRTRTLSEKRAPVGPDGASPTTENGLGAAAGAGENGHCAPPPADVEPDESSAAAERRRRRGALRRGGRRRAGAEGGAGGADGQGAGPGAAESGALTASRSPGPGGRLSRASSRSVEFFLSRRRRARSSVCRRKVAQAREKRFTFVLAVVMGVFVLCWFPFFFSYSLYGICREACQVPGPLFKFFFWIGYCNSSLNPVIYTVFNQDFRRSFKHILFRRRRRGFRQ

[7] = inhibitors of Sendai virus-induced IRF3 signaling, primary screen, TLR/RLR signaling modifier project, cell-based, Sendai virus stimulus, luciferase, 10K MLSCN set (AID 602276;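 active means inhibition at or above 50% at 10 µM; inactive means inhibition below 50%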;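 further: firefly luciferase from ISG56 promoter only with Renilla not read in this screen; 0% = Sendai virus plus DMSO and 100% = medium plus DMSO without virus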); settings: HEK293 RL24 IRF3 luciferase reporter, at 10 µM, stronger effect = higher value
[8] = inhibitors of poly I:C-induced TLR3 signaling, primary screen, cell-based, poly I:C stimulus, luciferase, 10K MLSCN set (AID 602277;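 active means inhibition of the reporter signal at or above 50%; inactive means inhibition below 50%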); settings: HEK293-TLR3 RL24 IRF3 luciferase reporter, at 10 µM, stronger effect = higher value

Row | Compound | cell count [1] | inhibition [1] | inhibition of aggregation [2] | nuclei count [2] | inhibition [3] | nuclei count [3] | fluorescence slope [4] | NADPH fluorescence slope [5] | slope [6] | inhibition [7] | inhibition [8]
1 | c1ccc(-c2nnc(CSc3nncs3)o2)cc1 | 322 | 16.3% (inactive) | -19% (inactive) | 110% | -49.2% (inactive) | 106% | -0.402 (inactive) | -2e-05 (inactive) | 0.00275 (inactive) | -21.1% (inactive) | -78.9% (inactive)
2 | O=C(CN1CCN(c2ccccn2)CC1)N1c2ccccc2CCc2ccccc21 | 568 | 3.3% (inactive) | -0.5% (inactive) | 103% | 46.8% (inactive) | 99.5% | -0.341 (inactive) | -5.2e-05 (inactive) | 0.0046 (inactive) | 13% (inactive) | 15.9% (inactive)
3 | CNC(=O)C1C2C=CC3(O2)C1C(=O)N(C1CC1)C3C(=O)NCc1ccc(OC)cc1 (centres undefined) | 199 | 11.8% (inactive) | -5.5% (inactive) | 102% | 41.6% (inactive) | 98.4% | -0.533 (inactive) | -3.2e-05 (inactive) | 0.00639 (inactive) | 14.1% (inactive) | 20.2% (inactive)
4 | O=C(COc1ccccc1F)NC1CC1 | 235 | -13% (inactive) | 14.4% (inactive) | 92.8% | 19.9% (inactive) | 100% | -0.395 (inactive) | -4.8e-05 (inactive) | 0.0037 (inactive) | -0.955% (inactive) | 11% (inactive)
5 | CN(C(=O)c1ccccc1Cl)c1ccccc1 | 611 | -2.4% (inactive) | 3% (inactive) | 107% | -28.1% (inactive) | 92.5% | -0.561 (inactive) | -2e-06 (inactive) | 0.00587 (inactive) | 15% (inactive) | 18.4% (inactive)
6 | CCC1CCc2c(sc3ncnc(N4CCOCC4)c23)C1 (centres undefined) | 588 | -4.4% (inactive) | -3.1% (inactive) | 25.7% | -4% (inactive) | 114% | -0.469 (inactive) | -4.6e-05 (inactive) | 0.00589 (inactive) | -6.27% (inactive) | 13.8% (inactive)
7 | O=C(Nc1nc(-c2cccs2)cs1)c1cccc(S(=O)(=O)N2CCCCC2)c1 | 503 | 0% (inactive) | -5.4% (inactive) | 110% | -108% (inactive) | 124% | -0.479 (inactive) | -2.5e-05 (inactive) | 0.00684 (inactive) | 6.17% (inactive) | -7.26% (inactive)
8 | O=C(Cn1ncc2c(=O)oc3ccccc3c21)NCCCN1CCCC1=O | 807 | -9.2% (inactive) | 10.5% (inactive) | 84.8% | -33% (inactive) | 116% | -0.576 (inactive) | -1.5e-05 (inactive) | 0.00642 (inactive) | 1.1% (inactive) | 24.5% (inactive)
9 | Cc1csc(NC(=O)C2CCCO2)n1 (centres undefined) | 725 | -11.4% (inactive) | -7.3% (inactive) | 101% | -133% (inactive) | 134% | -0.494 (inactive) | -5.6e-05 (inactive) | 0.00887 (inactive) | -2.56% (inactive) | 17.7% (inactive)
10 | CCn1c(=O)c2cc(S(=O)(=O)NCc3ccccc3)ccc2n(CC)c1=O | 404 | -2.3% (inactive) | -3.8% (inactive) | 104% | 0.2% (inactive) | 126% | -0.573 (inactive) | 1.7e-05 (inactive) | 0.00625 (inactive) | 11.6% (inactive) | 3.23% (inactive)
11 | Cc1c(C(=O)OCC(C)C)[nH]c2c1C(=O)CC(c1ccco1)C2 (centres undefined) | 464 | 8.4% (inactive) | -226% (inactive) | 4% | -91.9% (inactive) | 96.5% | -0.492 (inactive) | -3.2e-07 (inactive) | 0.00635 (inactive) | 75.6% (active) | 76.5% (active)
12 | COc1ccc(-c2ccc(=O)n(Cc3cc(=O)n4ccccc4n3)n2)cc1 | 789 | -6.4% (inactive) | -19.1% (inactive) | 99.5% | -101% (inactive) | 140% | -0.108 (inactive) | -3.8e-05 (inactive) | 0.00509 (inactive) | 7.67% (inactive) | 12.2% (inactive)
13 | C/C(N)=C(/C#N)C(=O)CSc1nnc(Nc2cccc(C)c2)s1 | 451 | 2.9% (inactive) | 5.1% (inactive) | 101% | -79.4% (inactive) | 130% | -0.492 (inactive) | -3.5e-05 (inactive) | 0.00453 (inactive) | -7.88% (inactive) | -32.1% (inactive)
14 | COCCn1c(SCC(=O)Nc2cccc(OC)c2)nnc1-c1ccc(Cl)cc1 | 467 | 6.7% (inactive) | 8.5% (inactive) | 94.1% | -19.6% (inactive) | 97.1% | -0.598 (inactive) | -2.9e-05 (inactive) | 0.00322 (inactive) | 16.4% (inactive) | 22.6% (inactive)
